Here are results for 5 compounds from PubChem BioAssay.

The structures appear in SMILES notation. Activity calls are given as the source filed them.

The subject of experiment [1] is PRMT1 (protein arginine N-methyltransferase 1). Briefly: small molecules binding arginine methyltransferase PRMT1 – biochemical, small-molecule microarray, 635 nm fluorescence, primary screen (AID 1088).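 Also: binding of Prmt1 protein to compounds spotted on small-molecule microarray slides.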 Conditions: higher = more signal.
The nature of experiment [2]: growth effects on S. cerevisiae YJM789 – YJM789 clinical isolate, OD600, 24 h, basal, primary screen (AID 1089).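 Also: growth of clinical yeast isolate S. cerevisiae YJM 789 seeded 1000 cells per well; test concentration not given here.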 Conditions: higher = more signal, called active from +8 up or from −8 down.
Experiment [3] is described as follows: S. pombe growth modifiers, basal conditions – strain 972, OD600, 24 h, no modulator, primary screen (AID 1090).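 Also: basal condition with compound alone and no growth modifier present; test concentration not given here.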 To be noted: S. pombe 972 growth, higher = more signal, called active from +8 up or from −8 down.
The nature of experiment [4]: budding yeast growth modifiers under rapamycin – strain BY4716, OD600, 96 h, primary screen (AID 1091). Also: test concentration not given here. To be noted: S. cerevisiae BY4716 + rapamycin, higher = more signal, called active from +8 up or from −8 down.
For experiment [5], the target named is Torsin-1A-interacting protein 2 (Homo sapiens) (UniProt Q8NFQ8). Briefly: small molecules binding lysate-expressed LULL1 – cell lysate, human LULL1 lysate, 635/667 nm fluorescence, primary screen (AID 1092).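 Also: probe is lysate of COS7 cells overexpressing human LULL1; score merges per-feature 667 nm fluorescence with signal-to-noise.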 To be noted: small-molecule microarray, hLULL1 lysate binding, 635 nm fluorescence; higher = more signal.
Chain of Torsin-1A-interacting protein 2 (Homo sapiens) (Q8NFQ8 whole entry, looked up): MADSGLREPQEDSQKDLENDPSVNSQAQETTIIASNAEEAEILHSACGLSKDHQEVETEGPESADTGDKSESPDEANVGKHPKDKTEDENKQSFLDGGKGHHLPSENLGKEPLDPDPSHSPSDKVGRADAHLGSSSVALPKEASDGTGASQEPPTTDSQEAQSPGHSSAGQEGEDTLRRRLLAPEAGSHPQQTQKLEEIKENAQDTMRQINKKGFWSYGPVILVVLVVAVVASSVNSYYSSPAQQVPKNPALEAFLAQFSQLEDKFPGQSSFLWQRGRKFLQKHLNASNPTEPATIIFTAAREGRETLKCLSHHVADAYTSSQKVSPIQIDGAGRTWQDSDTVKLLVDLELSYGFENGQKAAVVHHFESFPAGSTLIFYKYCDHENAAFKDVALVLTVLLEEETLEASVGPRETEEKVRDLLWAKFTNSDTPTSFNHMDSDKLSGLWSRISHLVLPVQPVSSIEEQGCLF
Experiment [6] can be described thus: optical density change of DRC41 E. coli – strain DRC41, OD650, 24 h, E. coli filamentation project, primary screen (AID 1093).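 Also: MC1000 strain lacking acrAB efflux and sulA so SOS filamentation is blocked; test concentration not given here.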 Conditions: E. coli DRC41 growth, higher = more signal, called active from +8 up or from −8 down.
Experiment [7] can be described thus: probe aLefty2 binding to arrayed compounds – biochemical, biotinylated probe, 635/667 nm fluorescence, primary screen (AID 1094).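 Also: score merges spot fluorescence near 667 nm with spot signal-to-noise ratio.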 To be noted: small-molecule microarray, higher = more signal.
The test system of experiment [8] is Noggin (protein binding on small-molecule microarray). Put plainly: small molecules binding Noggin protein – biochemical, 635/667 nm fluorescence, primary screen (AID 1095).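 Also: score merges 667 nm feature fluorescence with signal to noise over triplicate slides.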 To be noted: 635 nm fluorescence, higher = more signal.
Experiment [9] addresses Neurogenic locus notch homolog protein 3 (Homo sapiens) (UniProt Q9UM47). Briefly: small molecules binding NOTCH3 protein – biochemical, 635/667 nm fluorescence, primary screen (AID 1096). To be noted: small-molecule microarray, 635 nm fluorescence, higher = more signal.
A short description of experiment [10]: probe aEGFR binding to arrayed compounds – biochemical, biotinylated probe, 635/667 nm fluorescence, primary screen (AID 1097).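 Also: probe is a biotinylated anti-EGFR antibody binding compounds printed on slides; score combines fluorescence near 667 nm and signal to noise of each spot.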 To be noted: small-molecule microarray, higher = more signal.
For experiment [11], the system named is Plasmodium falciparum Sir2 (PF13_0152, Sir2A). Briefly: Plasmodium falciparum Sir2A binding compounds – biochemical, small-molecule microarray, 635 nm fluorescence, primary screen (AID 1098).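 Also: score merges spot fluorescence intensity with its signal-to-noise ratio.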 To be noted: fluorescence 635 nm, higher = more signal.
Experiment [12] in a line: probe aDKK1 binding to arrayed compounds – biochemical, biotinylated probe, 635/667 nm fluorescence, primary screen (AID 1099).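 Also: score merges 667nm spot fluorescence with signal to noise across triplicate slides; reference of the scale not given here.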 To be noted: small-molecule microarray, higher = more signal.
Experiment [13] can be described thus: probe aCHRDL2 binding to arrayed compounds – biochemical, biotinylated probe, 635/667 nm fluorescence, primary screen (AID 1100). To be noted: small-molecule microarray, higher = more signal.
Experiment [14] in a line: change in splice reporter luminescence, either direction, cell-based, HEK293, spliceosome inhibition project, primary screen (AID 1101).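 Also: HEK293 cells carrying a splicing-competent luciferase reporter gene; test concentration not given here.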 To be noted: HEK293 splicing luciferase reporter, 24 h, higher = more signal, called active from +8 up or from −8 down. (In a reporter assay the amount or activity of a reporter protein is the signal.)
The target of experiment [15] is Fibroblast growth factor 10 (Homo sapiens) (UniProt O15520). Briefly: compounds binding fibroblast growth factor 10 – biochemical, small-molecule microarray, 635 nm fluorescence, primary screen (AID 1102). To be noted: FGF10 binding, fluorescence 635 nm, higher = more signal.
Chain of Fibroblast growth factor 10 (Homo sapiens) (O15520 whole entry, looked up): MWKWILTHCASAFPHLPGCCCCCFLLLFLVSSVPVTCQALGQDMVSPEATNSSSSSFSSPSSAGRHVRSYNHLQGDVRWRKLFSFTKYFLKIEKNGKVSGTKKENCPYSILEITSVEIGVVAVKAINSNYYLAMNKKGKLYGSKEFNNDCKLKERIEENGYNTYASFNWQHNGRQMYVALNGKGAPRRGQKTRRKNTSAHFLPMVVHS
The subject of experiment [16] is glycogen synthase kinase-3 (GSK3A per assay name; protocol says GSK3B). Put plainly: compounds binding glycogen synthase kinase-3 – biochemical, small-molecule microarray, 635 nm fluorescence, GSK3A, primary screen (AID 1103). Also: the record names both GSK3A and GSK3B. Conditions: fluorescence 635 nm, higher = more signal.
For experiment [17], the target named is Epidermal growth factor receptor (Homo sapiens) (UniProt P00533). Briefly: compounds binding epidermal growth factor receptor – biochemical, small-molecule microarray, 635 nm fluorescence, primary screen (AID 1104).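 Also: score merges 667 nm emission intensity with spot signal to noise over triplicate slides.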 Conditions: EGFR binding, higher = more signal.
Chain of Epidermal growth factor receptor (Homo sapiens) (P00533 whole entry, looked up): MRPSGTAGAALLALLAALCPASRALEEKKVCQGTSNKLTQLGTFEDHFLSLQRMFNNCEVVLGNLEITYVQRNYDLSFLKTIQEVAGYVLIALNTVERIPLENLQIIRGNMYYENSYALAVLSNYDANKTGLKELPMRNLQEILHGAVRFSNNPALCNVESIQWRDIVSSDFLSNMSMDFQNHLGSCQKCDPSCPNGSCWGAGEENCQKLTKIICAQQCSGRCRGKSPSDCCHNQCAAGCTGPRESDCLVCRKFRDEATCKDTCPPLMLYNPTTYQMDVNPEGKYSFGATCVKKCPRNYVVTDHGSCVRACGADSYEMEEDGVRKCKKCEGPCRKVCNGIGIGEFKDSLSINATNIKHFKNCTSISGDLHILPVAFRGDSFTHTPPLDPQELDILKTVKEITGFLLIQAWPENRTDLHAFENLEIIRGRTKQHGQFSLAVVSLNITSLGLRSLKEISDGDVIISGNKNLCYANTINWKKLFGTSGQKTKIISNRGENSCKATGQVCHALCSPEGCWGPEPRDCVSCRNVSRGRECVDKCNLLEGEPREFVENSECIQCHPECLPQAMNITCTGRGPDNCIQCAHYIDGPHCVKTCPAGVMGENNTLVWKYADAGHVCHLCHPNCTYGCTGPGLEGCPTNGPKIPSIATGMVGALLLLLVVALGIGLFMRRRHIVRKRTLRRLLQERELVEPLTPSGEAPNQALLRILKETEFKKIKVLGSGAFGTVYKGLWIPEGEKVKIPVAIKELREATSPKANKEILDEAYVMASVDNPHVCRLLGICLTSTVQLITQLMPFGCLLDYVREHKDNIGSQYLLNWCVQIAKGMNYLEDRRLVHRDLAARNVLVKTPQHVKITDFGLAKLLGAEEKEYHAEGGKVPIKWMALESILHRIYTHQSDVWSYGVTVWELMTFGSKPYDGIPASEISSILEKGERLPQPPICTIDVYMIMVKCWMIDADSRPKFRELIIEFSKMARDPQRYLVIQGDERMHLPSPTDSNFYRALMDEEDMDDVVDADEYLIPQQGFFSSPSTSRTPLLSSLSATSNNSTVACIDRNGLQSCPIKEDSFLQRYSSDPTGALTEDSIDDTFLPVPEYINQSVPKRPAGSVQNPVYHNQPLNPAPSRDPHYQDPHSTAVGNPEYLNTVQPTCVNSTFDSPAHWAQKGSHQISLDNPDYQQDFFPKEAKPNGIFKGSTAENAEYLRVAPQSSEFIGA
The target of experiment [18] is Follistatin-related protein 3 (Homo sapiens) (UniProt O95633). Put plainly: compounds binding follistatin-related protein 3 – biochemical, small-molecule microarray, 635 nm fluorescence, primary screen (AID 1105).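 Also: score merges emission near 667 nm and signal to noise per printed spot across three slides.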 Conditions: FSTL3 binding, higher = more signal.
Chain of Follistatin-related protein 3 (Homo sapiens) (O95633 whole entry, looked up): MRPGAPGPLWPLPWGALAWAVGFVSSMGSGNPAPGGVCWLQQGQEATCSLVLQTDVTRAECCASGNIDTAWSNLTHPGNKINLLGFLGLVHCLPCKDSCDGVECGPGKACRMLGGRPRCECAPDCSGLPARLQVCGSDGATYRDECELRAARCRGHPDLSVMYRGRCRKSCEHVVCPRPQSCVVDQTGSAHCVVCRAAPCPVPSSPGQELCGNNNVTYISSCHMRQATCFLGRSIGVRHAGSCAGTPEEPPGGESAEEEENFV
The target of experiment [19] is Dickkopf-related protein 1 (Homo sapiens) (UniProt O94907). Briefly: small molecules binding DKK1 protein – biochemical, small-molecule microarray, 635 nm fluorescence scan, primary screen (AID 1106).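 Also: score merges emission near 667 nm with signal to noise over three replicate slides.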 To be noted: higher = more signal.
Chain of Dickkopf-related protein 1 (Homo sapiens) (O94907 whole entry, looked up): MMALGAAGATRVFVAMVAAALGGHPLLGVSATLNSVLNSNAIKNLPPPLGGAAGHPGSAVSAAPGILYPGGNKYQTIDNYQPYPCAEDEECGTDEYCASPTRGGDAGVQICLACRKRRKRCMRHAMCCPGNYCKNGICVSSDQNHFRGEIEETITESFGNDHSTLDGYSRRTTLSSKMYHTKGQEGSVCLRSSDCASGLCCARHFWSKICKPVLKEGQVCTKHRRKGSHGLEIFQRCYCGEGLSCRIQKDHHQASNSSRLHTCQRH
The test system of experiment [20] is Inhibin beta A chain (activin A). Briefly: small molecules binding activin A – biochemical, small-molecule microarray, 635 nm fluorescence scan, primary screen (AID 1107).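 Also: mouse activin A protein probed at 4.33 µg/mL on printed slides; score merges bound-protein fluorescence near 667 nm with spot signal-to-noise.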 To be noted: INHBA, higher = more signal.

Chain of Neurogenic locus notch homolog protein 3 (Homo sapiens) (Q9UM47 whole entry, looked up): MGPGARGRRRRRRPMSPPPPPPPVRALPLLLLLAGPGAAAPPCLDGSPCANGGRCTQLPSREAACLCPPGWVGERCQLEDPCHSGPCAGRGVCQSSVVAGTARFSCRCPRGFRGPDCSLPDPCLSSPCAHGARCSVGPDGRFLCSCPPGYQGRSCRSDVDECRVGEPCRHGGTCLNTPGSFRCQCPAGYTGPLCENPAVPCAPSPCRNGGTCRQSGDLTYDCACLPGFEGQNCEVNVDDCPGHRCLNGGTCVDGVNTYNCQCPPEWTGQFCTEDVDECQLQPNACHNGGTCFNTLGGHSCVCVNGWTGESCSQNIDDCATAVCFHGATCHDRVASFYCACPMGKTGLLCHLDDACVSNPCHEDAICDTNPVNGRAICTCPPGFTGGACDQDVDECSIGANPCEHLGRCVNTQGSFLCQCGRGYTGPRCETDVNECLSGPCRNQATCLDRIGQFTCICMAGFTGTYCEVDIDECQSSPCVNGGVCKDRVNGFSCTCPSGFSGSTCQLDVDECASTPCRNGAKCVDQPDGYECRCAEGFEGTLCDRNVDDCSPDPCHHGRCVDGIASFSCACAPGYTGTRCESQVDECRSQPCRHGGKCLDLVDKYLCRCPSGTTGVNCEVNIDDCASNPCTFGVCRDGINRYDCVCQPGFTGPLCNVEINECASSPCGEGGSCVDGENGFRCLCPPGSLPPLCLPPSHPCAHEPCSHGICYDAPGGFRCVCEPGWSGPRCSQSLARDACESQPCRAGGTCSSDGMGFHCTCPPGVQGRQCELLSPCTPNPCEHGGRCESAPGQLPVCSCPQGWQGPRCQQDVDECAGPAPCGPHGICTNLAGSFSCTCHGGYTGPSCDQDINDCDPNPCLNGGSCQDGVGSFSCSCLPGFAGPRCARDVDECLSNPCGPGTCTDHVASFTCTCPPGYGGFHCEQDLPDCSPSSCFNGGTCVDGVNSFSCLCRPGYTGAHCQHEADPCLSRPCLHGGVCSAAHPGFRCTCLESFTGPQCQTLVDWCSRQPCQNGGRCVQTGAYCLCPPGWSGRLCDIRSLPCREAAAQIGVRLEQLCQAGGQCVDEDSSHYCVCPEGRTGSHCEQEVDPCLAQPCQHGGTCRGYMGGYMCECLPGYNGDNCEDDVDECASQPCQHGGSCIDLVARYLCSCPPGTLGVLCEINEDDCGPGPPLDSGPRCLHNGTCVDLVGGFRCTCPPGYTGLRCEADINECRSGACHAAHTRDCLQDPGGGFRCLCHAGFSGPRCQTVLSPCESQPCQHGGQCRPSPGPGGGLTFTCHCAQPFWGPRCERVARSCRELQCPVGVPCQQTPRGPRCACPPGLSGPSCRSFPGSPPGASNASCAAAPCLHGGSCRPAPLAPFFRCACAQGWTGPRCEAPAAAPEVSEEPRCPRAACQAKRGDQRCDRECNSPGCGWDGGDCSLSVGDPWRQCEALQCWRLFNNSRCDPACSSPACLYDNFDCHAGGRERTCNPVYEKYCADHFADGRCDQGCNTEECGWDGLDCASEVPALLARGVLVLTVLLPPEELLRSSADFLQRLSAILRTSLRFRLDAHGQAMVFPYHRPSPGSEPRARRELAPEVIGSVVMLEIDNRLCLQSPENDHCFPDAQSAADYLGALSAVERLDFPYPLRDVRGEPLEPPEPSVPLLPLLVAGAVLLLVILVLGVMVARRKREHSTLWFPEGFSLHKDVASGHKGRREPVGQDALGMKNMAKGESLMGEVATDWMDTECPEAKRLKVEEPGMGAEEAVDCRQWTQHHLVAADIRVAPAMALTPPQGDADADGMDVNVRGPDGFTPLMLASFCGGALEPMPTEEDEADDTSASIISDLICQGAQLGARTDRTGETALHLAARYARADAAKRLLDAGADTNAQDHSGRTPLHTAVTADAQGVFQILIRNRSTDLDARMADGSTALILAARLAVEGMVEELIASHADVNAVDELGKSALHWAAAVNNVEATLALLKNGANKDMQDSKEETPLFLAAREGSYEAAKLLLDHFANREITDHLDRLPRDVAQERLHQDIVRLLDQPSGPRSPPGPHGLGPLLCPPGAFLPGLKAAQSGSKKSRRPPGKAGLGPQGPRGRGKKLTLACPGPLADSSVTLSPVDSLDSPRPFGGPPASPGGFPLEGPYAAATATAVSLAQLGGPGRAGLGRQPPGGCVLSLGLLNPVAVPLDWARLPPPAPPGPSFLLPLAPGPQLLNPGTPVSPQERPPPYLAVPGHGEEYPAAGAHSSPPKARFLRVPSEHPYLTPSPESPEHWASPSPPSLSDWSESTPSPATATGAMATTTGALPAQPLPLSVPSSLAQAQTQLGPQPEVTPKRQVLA

`CCCC/C=C/[C@H]([C@@H](O)Cc1ccccc1)N(CC#Cc1ccccc1)Cc1ccccc1Br`: the composite z-score in experiment [1] was -0.439; in [5], -0.0817; in experiment [7], 0.0735; in experiment [8] it was -2.07; in experiment [9], -1.4; in experiment [10], -0.428. The composite z-score in experiment [11] was -0.488; in experiment [12], 0.113; in experiment [13], 1.26; in experiment [15], -1.47; in experiment [16] it was -0.749; in experiment [17] it was -1.77. Moreover, the composite z-score is -1.55 in [18], -2.53 in experiment [19] and 0.109 in experiment [20]. The z-score in [2] is 0.933 (inactive); in experiment [3], -0.972 (inactive); in [4], 0.0956 (inactive); in [6], 2.92 (inactive); in experiment [14] it was -0.669 (inactive).

For the compound `CC(C)C[C@@H]1NC(=O)[C@H]2C[C@@H](C(=O)NCCCCCC[N+](C)(C)C)[C@@H](c3ccc(O)cc3)N2C1=O`, the composite z-score in experiment [1] is 0.423; in experiment [5] it was 1.82; in experiment [7], -0.134; in experiment [8], 1.12; in experiment [9] it was 0.275; in experiment [10], -0.149. The composite z-score in experiment [11] was 1.46; in [12], -0.196; in experiment [13] it was 0.0009; in experiment [15], -0.563; in [16], -0.595; in experiment [17], -0.403. Further, the composite z-score in experiment [18] came out at 1.28; in [19] it was 0.505; in experiment [20], 0.446. The z-score in experiment [2] is 0.248 (inactive); in [3] it was 0.0827 (inactive); in experiment [4], 0.109 (inactive); in [6], 0.283 (inactive); in experiment [14], -0.177 (inactive).

With `CO[C@H]1COC(=O)CC=C[C@H](C)[C@@H](OC)COC(=O)[C@H](Cc2ccccc2)NC(=O)CC=C[C@@H]1C`, the composite z-score in [1] is 0.942; in experiment [5] it was -1.22; in [7], -0.298; in experiment [8] it was 1.68; in [9] it was 0.0612; in experiment [10], -0.172. Besides, the composite z-score was 1.49 in experiment [11]; -1.1 in [12]; -1.86 in experiment [13]; -0.0885 in [15]; 0.344 in experiment [16]; 0.514 in [17]. Further, the figures for the composite z-score in [18], in [19] and in experiment [20] were 1.22, 1.96 and 1.72, respectively. Moreover, the z-score in [2] was 0.37 (inactive); in experiment [3], -0.623 (inactive); in experiment [4], 0.725 (inactive); in [6] it was -0.145 (inactive); in experiment [14], -1.34 (inactive).

Take `CC(=O)NCCCC[C@@H]1NC(=O)[C@@H]2C[C@H](C(=O)NCCCCCCN(C)C)[C@H](c3ccc(O)cc3)N2C1=O`: the composite z-score in [1] was found to be 1.54; in [5], 2.4; in experiment [7] it was 0.691; in experiment [8], 1.61; in experiment [9], 1.08; in [10], 0.177. Also, the composite z-score in experiment [11] came out at 1.02; in experiment [12], 0.363; in experiment [13], 0.117; in [15], 1.25; in experiment [16], 1.36; in [17], 1.31. Moreover, the composite z-score in experiment [18] turned out to be 1.5; in experiment [19], 1.86; in [20], 0.11. For the same compound, the z-score in [2] is 0.146 (inactive); in [3], -0.542 (inactive); in experiment [4] it was 0.905 (inactive); in experiment [6], 1.02 (inactive); in experiment [14] it was -1.45 (inactive).

For `COc1cccc([C@@H]2[C@@H](C)CC[C@H]3C(=O)N4[C@H](c5cccc(OC)c5)[C@@H](C)CC[C@H]4C(=O)N23)c1`, the composite z-score is 0.606 in experiment [1]; 0.474 in experiment [5]; -0.138 in experiment [7]; 0.603 in [8]; 1.05 in experiment [9]; -0.0082 in [10]. In addition, the composite z-score in experiment [11] is 0.168; in experiment [12], -0.271; in [13] it was -0.521; in experiment [15] it was 0.614; in experiment [16], 0.802; in [17], 0.518. Also, the results for the composite z-score in experiment [18], in [19] and in experiment [20] were 0.75, 0.558 and -0.185, respectively. The z-score was -2.34 (inactive) in experiment [2]; -1.46 (inactive) in [3]; -0.616 (inactive) in experiment [4]; 0.368 (inactive) in experiment [6]; -1.59 (inactive) in experiment [14].
